A selection: hits, their analogues and other compounds. The true share with any hit is near 8.8%.
HT1080NT lethal = qHTS for induction of synthetic lethality in tumor cells producing 2HG: qHTS for the HT-1080-NT fibrosarcoma cell line; HT-1080-NT fibrosarcoma viability, CellTiter-Glo ATP luminescence, 48 h; Potency, µM (titrated, usually from 46.1 µM), actives largely listed as cytotoxic; 360,000 compounds, 1.6% hits; AID 686970, 2013;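 further: NT is the 2HG producing partner of a matched IDH1 knockdown line; nearly all actives have a fitted effect of over 55% in size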
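Luminescent CellTiter-Glo readout after 48 hours of compound exposure at 37 degrees C defined viability of HT-1080-NT cells. Activity was normalized to DMSO wells and cell-free media wells; concentration-response curves were fitted and assigned curve classes.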
HT1080 IDH1KD tx = qHTS for induction of synthetic lethality in tumor cells producing 2HG: qHTS for the HT-1080-IDH1KD cell line. HT-1080 IDH1 knockdown viability, ATP luminescence, 48 h. Potency, µM (titrated, usually from 46.1 µM), hits mostly cytotoxic. 360,000 compounds, 2% hits
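Knockdown cells (IDH1KD HT-1080) received compounds 2 h after plating at 750 cells/well and were kept 48 h at 37 °C in 5% FBS RPMI. A CellTiter-Glo luminescence read gave % activity for curve fitting.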
KB-V1 cytotox = qHTS assay for MDR1-selective chemotherapeutics: Primary screen using the drug-selected MDR subline cells KB-V1; AID 1347076, 2019; KB-V1 MDR cells viability, CellTiter-Glo, 72 h; Potency, µM (doses to about 46.1 µM), hits mostly cytotoxic; 400,000 compounds, 3.4% hits; further: nearly all actives have a fitted effect of over 60% in size
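KB-V1 cells (P-gp-expressing MDR subline of KB-3-1) in phenol-red-free DMEM with 10% FBS were exposed to library compounds over a concentration series for 72 h at 37 degrees C. Viability read by CellTiter-Glo luminescence; concentration-effect curves fitted after normalization.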
IL-1B inflam inh = qHTS for Inhibitors of Inflammasome Signaling: IL-1-beta AlphaLISA Primary Screen | THP-1 LPS/ATP IL-1B secretion, AlphaLISA, 16 h; stronger effect = lower value | activity change, % at 57.5 µM | 360,000 compounds, 4.7% hits | AID 743279, 2014; in the data active means activity change below about -50%; inconclusive means mostly about -30% to -49%
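Secreted IL-1B measured by AlphaLISA bead assay after 16 h compound exposure of THP-1 cells; compounds (final up to 57.5 uM) added 1 h before LPS (250 ng/mL) and ATP (1.25 mM) stimulation; lower signal means less secretion.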
KB-3-1 tox = qHTS assay for MDR1-selective chemotherapeutics: Primary screen using the parental adenocarcinoma cell KB-3-1; KB-3-1 viability, CellTiter-Glo ATP luminescence, 72 h; Potency, µM (top dose mostly 46.1 µM), hits mostly cytotoxic; 400,000 compounds, 1.4% hits; AID 1347075, 2019; further: nearly all actives have a fitted effect of over 60% in size
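Parental KB-3-1 viability, qHTS format: 72 h compound exposure, 37 °C; CellTiter-Glo; media-only wells and DMSO plates as controls; concentration-effect fits on corrected data.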
Hits are given with their value; . = inactive; ? = inconclusive; / = no result shown; [ ] = dose if it differs, or a comment. Unless noted, the call rests on the fitted dose curve; in most records, active means well fitted curve in the direction sought with a large enough effect; inconclusive means small, poorly fitted or top-dose-only effect, or another doubt; inactive means no such curve, though single readings can be large; an effect the other way counts as inactive or inconclusive.

SMILES	HT1080NT lethal	HT1080 IDH1KD tx	KB-V1 cytotox	IL-1B inflam inh	KB-3-1 tox
O=C(CN1CCC(Cc2ccccc2)CC1)NCCc1ccc(F)cc1	.	.	?	-69	.
C#CCN(C[C@@H]1[C@@H](OC(=O)NCc2ccccc2)[C@@H](OC(=O)NCc2ccccc2)CN(C(=O)OC(C)C)N1C(=O)OC(C)C)S(=O)(=O)c1ccc(C)cc1	.	.	.	-58	.
Fc1ccc(NC(=S)NN=C2CCCCCC2)cc1	8.91µM	10µM	.	.	.
CCn1cc(C(=O)NCc2ccccc2)c(=O)c2cc(S(=O)(=O)N3CCOCC3)ccc21	/	/	.	/	.
CCNc1nc(NCC)nc(N(C#N)CCOc2ccccc2)n1	.	.	.	.	.
O=C(Nc1ccc(C(F)(F)F)cc1)C1CCCN1S(=O)(=O)c1cccc2cccnc12 (stereo not drawn)	?	?	4.6µM	.	23µM
CN(C)CC(CCCCC(CN(C)C)C(=O)c1ccccc1)C(=O)c1ccccc1 (stereo not drawn)	?	?	.	-72	?
COc1ccccc1NC(=S)N(Cc1cccs1)C1CCCC1	.	.	.	-63	.
Cc1cc(C(=O)C(=O)N(C)C)c(C)n1-c1ccc([N+](=O)[O-])cc1	.[9.24 µM]	.	.	.	.
O=C(O)/C=C/C(=O)Nc1ccccc1-c1ccccc1NC(=O)/C=C/C(=O)O	.	.	?	.	.
O=C(Nc1cccn(Cc2c(Cl)cccc2Cl)c1=O)c1ccc(Cl)cc1Cl	?	?	16µM	-59	21µM
Cc1ccc(OCC(=O)N(c2ccccn2)C2CCCCC2)c(C)c1	.	.	18µM	.	.
Cc1cc2c(cc1S(=O)(=O)Nc1cc(C(F)(F)F)cc(C(F)(F)F)c1)OCC(=O)N2	/	/	.	/	.
Cc1nn2c(NCc3ccccn3)c3c(nc2c1-c1ccccc1)CCC3	.	.	9.2µM	/	?
CCO[C@@H]1OC(C(=O)NCc2nc3ccccc3[nH]2)=C[C@H](c2csc3ccccc23)[C@H]1CCCO	?	?	.	-56.4	?
O=c1c2ccccc2ncn1Cc1ccc(Cl)c(Cl)c1	.	.	.	.	.
COc1ccc(OC)c(Nc2cc(-c3ccccc3)nc(N)n2)c1	1.46µM	1.46µM	1.3µM	.	1.03µM
Cc1nn(Cc2ccc(Cl)cc2Cl)c(C)c1NC(=O)c1sc2ccccc2c1Cl	.	.	.	.	.
CC1CCCCC1NC(=S)Nc1ccc(SC(F)F)cc1 (stereo not drawn)	?	?	?	-80	?
CC(C)(C)c1ccc(C(=O)O[C@H]2[C@H](Cc3ccccc3)NS(=O)(=O)[C@H]3C[C@@H]4C=C[C@]23O4)cc1	.	.	.	.	.
COc1cccc(Nc2cc(-c3ccccc3)nc(C)n2)c1	/	/	.	/	.
COc1ccc(-c2nc(C#N)c(N3CCC(C)CC3)o2)cc1	.	.	.	-52	.
NS(=O)(=O)c1ccc(N/N=C/c2ccccc2Br)cc1	?	?	.	-106.1	.
CCn1c(NC(=O)C(C)C)c2ccccc2nc1=O	.	.	.	.	.
COc1cc2cc(CN(CCc3cccc(C)c3)C(=S)NCCCN(C)C)c(=O)[nH]c2cc1OC	.	.	.	?	.
SMILES	HT1080NT lethal	HT1080 IDH1KD tx	KB-V1 cytotox	IL-1B inflam inh	KB-3-1 tox
CC1(Cc2ccc(Cl)cc2)C(=O)Nc2ccc(S(=O)(=O)NC3CCCCC3)cc21 (stereo not drawn)	?	?	?	.	?
CCCN1CCc2c(sc(NC(=O)c3ccc(S(=O)(=O)N(C)c4ccccc4)cc3)c2C(=O)NC)C1	?	?	?	-60	.
Cc1cc(C)nc(S/C=C/C(=O)c2ccccc2F)n1	3.66µM	2.91µM	?	?	.
COC(=O)CN(c1cc(Cl)ccc1OC)S(=O)(=O)c1ccc(C)cc1	18µM	16µM	?	.	?
Cc1ccc(NC(=O)Nc2nnc(N3CCCCC3)s2)c(C)c1	/	/	?	/	.
CCn1ncc(Br)c1C(=O)Nc1ccccc1OC	.	.	11.6µM	.	13µM
CC(=Cc1ccccc1)C=C1SC(=S)N(CCCC(=O)Nc2ccc(C(=O)O)c(O)c2)C1=O	.	.	.	.	.
COc1ccccc1OCCn1c(=S)[nH]c2ccccc21	.	?	23µM	.	?
COc1ccc(-c2csc(N(C)C(=O)c3cccs3)n2)cc1	.	.	.	-59.6	.
CCOC(=O)N1CCc2c(sc3c2c(=O)n(-c2ccccc2)c(=O)n3CC(=O)Nc2ccc(OC)cc2OC)C1	/	/	.	/	.
CN(CC(=O)Nc1ccc(S(=O)(=O)N2CCCC2)cc1)Cc1cccc(Cl)c1Cl	.	.	18.4µM	.	?
c1ccc2c(c1)[nH]c1c(N3CCC4(CC3)OCCO4)ncnc12	.	?	?	.	.
CCC(=O)N(CCc1ccc(S(N)(=O)=O)cc1)C1CC(=O)N(c2ccc(OC)cc2)C1=O (stereo not drawn)	.	.	.	.	.
COc1ccccc1N=Nc1ccc(O)c2ncccc12	?	?	?	.	.
Cc1ccc(S(=O)(=O)N2CCC(c3ccncc3)CC2)c(C)c1	/	/	.	/	21µM
COc1ccc(CCCc2nnc(SCC(=O)Nc3ccc(Cl)cc3)o2)cc1	/	/	.	/	.
CCCC(C(=O)NC1CCCC1)N(C(=O)Cn1nnc(-c2ccc(C)o2)n1)C1CCCC1 (stereo not drawn)	.	.	4.1µM	.	.
CN(C)c1ccc(C(CNS(=O)(=O)c2ccc(F)cc2)c2c[nH]c3ccccc23)cc1 (stereo not drawn)	.	.	?	-64	?
CCOc1ccc2ncc3c(-c4cccc(OC)c4)nn(-c4ccccc4)c3c2c1	/	/	.	/	.
O=C(COc1ccccc1)NC1CCCc2ccccc21 (stereo not drawn)	.	.	.	.	.
Cc1[nH]c2ccccc2c1C(=O)C(=O)Nc1ccc2c(c1)OCCO2	.	.	.	.	.
CCN(CC)CCCNC(=O)c1ccc2c3n(nc2c1)-c1ccc(Cl)cc1CO3	.	.	.	-60	.
COc1c([N+](=O)[O-])ccc(N)c1N	/	/	.	/	.
COc1ccc(CCNC(=O)C/C(C)=N/NC(=O)COc2ccc(C)cc2Br)cc1OC	.	.	.	.	.
CCc1ccc(N2CC(C(=O)OCc3nc4ccsc4c(=O)[nH]3)CC2=O)cc1 (stereo not drawn)	.	.	?	.	.
